Data from PubChem BioAssay.
Activity calls are given as the source filed them.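 Rule for the calls: active = inhibition above the hit cutoff set in the earlier primary screen (cut at about 27% in these data); inactive = the rest.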

target: Protein phosphatase methylesterase 1 (Homo sapiens) (UniProt Q9Y570); experiment: PME-1 inhibitor activity retest, confirmation, biochemical, fluorescence polarization, FP-Rh probe, triplicate (AID 2171); conditions: recombinant PME-1, FP-Rh probe fluorescence polarization; at 5.9 µM; hits give high values;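 note: 0% = enzyme with DMSO and 100% = wells lacking PME-1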
Sequence (Q9Y570 whole entry, looked up): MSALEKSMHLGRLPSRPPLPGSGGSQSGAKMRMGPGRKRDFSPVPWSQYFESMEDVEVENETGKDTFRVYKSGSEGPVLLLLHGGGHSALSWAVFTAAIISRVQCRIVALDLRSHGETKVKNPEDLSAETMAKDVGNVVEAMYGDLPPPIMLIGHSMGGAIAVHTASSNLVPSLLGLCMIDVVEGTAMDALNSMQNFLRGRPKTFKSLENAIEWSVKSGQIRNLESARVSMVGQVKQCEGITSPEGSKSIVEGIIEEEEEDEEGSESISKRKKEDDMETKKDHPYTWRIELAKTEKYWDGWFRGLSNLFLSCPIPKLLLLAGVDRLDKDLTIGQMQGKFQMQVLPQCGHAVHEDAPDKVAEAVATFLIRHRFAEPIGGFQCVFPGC

Row | SMILES | inhibition
1 | CCOc1ccc(C(=O)NC(C)CCc2ccccc2)cc1 (centres undefined) | -6.46% (inactive)
2 | O=C(COC(=O)c1ccccc1Br)Nc1cc(S(=O)(=O)N2CCOCC2)ccc1N1CCCC1 | 52.1% (active)
3 | O=C(N/N=C/c1c[nH]c2ccccc12)c1ccc([N+](=O)[O-])cc1Cl | 20.6% (inactive)
4 | CCOc1ccc(N=Nc2c(=O)[nH]n3c(=O)c4c([nH]c23)CCCC4)cc1 | 24.8% (inactive)
5 | COc1ccc(-c2oc(NC(=O)CCl)c(C#N)c2-c2ccc(OC)cc2)cc1 | 22.7% (inactive)
6 | Cc1c(O)ccc(/C(Cc2ccc3ccccc3n2)=N\O)c1O | 53.5% (active)
7 | COC(=O)/C(=C(O)\C=C\c1ccccc1[N+](=O)[O-])c1nc2ccccc2[nH]1 | 21.9% (inactive)
8 | O=C(N=Nc1c(O)[nH]c2ccccc12)c1cccs1 | 42.6% (active)
9 | CC1=NN(c2ccccc2)C(=O)/C1=C/c1c(O)n(-c2ccc(F)c(Cl)c2)[nH]c1=O | 49% (active)
10 | COc1cc2c(cc1OC)C(c1cc(Br)ccc1F)N(C(=O)CCl)CC2 (centres undefined) | 51.5% (active)
11 | COc1ccc(-c2cc(-c3cc(OC)ccc3O)[nH]n2)cc1 | 71% (active)
12 | O=C(NCCc1ccccc1)c1ccc2nc(-c3ccco3)c(-c3ccco3)nc2c1 | 15.6% (inactive)
13 | N#Cc1cc2ccccc2nc1SCC(=O)Nc1ccccc1N1CCOCC1 | 20.3% (inactive)
14 | Cn1c(=O)c(NCCO)c2c3c(cccc31)C(=O)c1ccccc1-2 | 134% (active)
15 | COc1ccc(O)c(-c2cc(-c3cccc(Br)c3)n[nH]2)c1 | 23.7% (inactive)
16 | C#CCN1c2ccccc2Sc2cccnc21 | 1.92% (inactive)
17 | CCN1CCc2c(sc(NC(=O)Nc3ccc(Cl)c(Cl)c3)c2C(N)=O)C1 | 14.2% (inactive)
18 | Cc1ccc2nc(-c3sc4nc(C)cc(C)c4c3N)[nH]c2c1 | 18.2% (inactive)
19 | Cc1ccc2sc(NNC(=O)c3cc(=O)c4ccccc4o3)nc2c1C | 68.1% (active)
20 | Brc1ccc(-c2ccc(C3Nc4cccc5cccc(c45)N3)o2)cc1 | 24.1% (inactive)
21 | CCCCn1c(NC(=O)c2ccccc2Cl)c(C#N)c2nc3ccccc3nc21 | 19.9% (inactive)
22 | COc1ccc(Nc2nc(NN)nc(C)c2[N+](=O)[O-])cc1 | 17.7% (inactive)
23 | Cc1c(C(=O)O)cccc1-c1ccc(/C=N/Nc2ccc(Br)cc2)o1 | 39.6% (active)
24 | Cc1onc(NC(=O)NC(=O)c2c(Cl)cccc2Cl)c1Br | 17.4% (inactive)
